The source of these data is PubChem BioAssay AID463173 (ICCB-Longwood Screening Facility, Harvard Medical School, 2010).

In all, about 52,000 compounds went through this assay and about 4,300 (8.3%) were called active. Only a selection was taken, and actives are over-represented in it overall. Values without a mark were called inactive. Rule as the data show it: active = survival mostly below about 52% (no sharp cut-off); inactive = mostly above about 56%.

The experiment concerns DeltatarO mutant. The experiment can be described thus: S. aureus survival, RN4220 and DeltatarO strains – OD600, teichoic acid synthesis inhibitors, primary screen (AID 463173). Particulars: S. aureus RN4220 wild type/DeltatarO growth, OD600, 18 h, stronger effect = lower value, screened at 18.75 µg/mL (by protocol).
For the molecule `COc1ccc(N(CC(=O)NCc2ccc(F)cc2)S(=O)(=O)c2c(C)n[nH]c2C)cc1`, the survival was 79%.

Take `O=C(NCc1ccccc1Cl)c1ccc(CSCc2cccc(F)c2)o1`: the survival is 17% (active).

Turning to `Cc1ccc(OCCCCn2nnc3sc4c(c3c2=O)CCC(C)C4)cc1` (stereo not given), the survival is 56%.

Consider `Cc1ccc(OCC(=O)Nc2nnc(SCc3cc(=O)n4cccc(C)c4n3)s2)cc1`, for which the survival is 76%.

Take `Cc1ccc(CNC(=O)c2cc(=O)c3cc(C)ccc3o2)cc1`: the survival was 42% (active).

`COc1ccc(NC(=O)CC2C(=O)N(c3ccc(C)cc3)C(=O)N2Cc2ccc(C)cc2)cc1` (stereo not given): the survival is 68%.

On to `COC(=O)c1sc(NC(=O)/C=C/c2ccc(OC)c(OC)c2)c(C(=O)OC)c1C`, for which the survival was 37% (active).

With `COc1ccc(CNc2ccc3cc(S(=O)(=O)N4CCCCC4)ccc3n2)cc1`, the survival is 79%.

Consider `COc1ccc(CNC(=O)CSc2n[nH]c(-c3ccc(OC)cc3)n2)cc1`, for which the survival is -5% (active).

Turning to `COC(=O)c1cc(OC)c(OC)cc1NC(=O)c1ccc2c(c1)CCN2S(=O)(=O)c1ccccc1`, the survival is 66%.

In the case of `CC(=O)Nc1ccc(OCc2cc(=O)n3ccccc3n2)cc1`, the survival is 76%.

For `Cc1ccc(N2CCN(c3cc(C)nc4c(-c5ccc(Cl)cc5)c(C)nn34)CC2C)cc1` (stereo not given), the survival was 55%.

As to `CCOc1ccc(CNC(=O)c2cc3c(s2)-c2ccccc2OC3)cc1`, the survival was 71%.

For the molecule `O=C(Nc1ccccc1O)c1csc2c1CCCC2`, the survival is 80%.

Take `Cc1cc2ncn(S(=O)(=O)c3ccc(S(N)(=O)=O)cc3)c2cc1C`: the survival is 84%.

`CC1=CCC2(CO)COC(c3ccccc3O)C1C2` (stereo not given): the survival was 90%.

Consider `COc1cccc(C(c2c(O)cc(C)n(Cc3ccco3)c2=O)N2CCC(C)CC2)c1` (stereo not given), for which the survival was 74%.

On to `COc1cccc(/C=N/n2c(N)nc3ccccc32)c1OC`, for which the survival was 82%.

As for `COc1ccc(CNc2nc(-c3ccc(Cl)cc3)cc(C(F)(F)F)n2)cc1`, the survival was 29% (active).

Turning to `Cc1cccc(NS(=O)(=O)c2nnc(NC(=O)c3cccc(C)c3)s2)c1`, the survival is 61%.

Consider `Cc1cccc(OCC(=O)Nc2ccc3oc(-c4ccccc4F)nc3c2)c1`, for which the survival is 57%.

Take `Cc1ccc(Cl)cc1N1CCN(C(=O)c2ccc(CS(=O)(=O)c3ccccc3C)o2)CC1`: the survival was 50%.

For the molecule `CCCCS(=O)(=O)c1nc(-c2ccc(Br)cc2)cc(-c2ccccc2)c1C#N`, the survival was 119%.

As to `Cc1[nH]c2ccccc2c1SCCNC(=O)c1ccc(F)cc1`, the survival was 59%.

`COC(=O)c1cc(NC(=O)Cn2nc(-c3ccc(C)c(C)c3)ccc2=O)cc(C(=O)OC)c1`: the survival is 65%.

As to `Cc1ccc(NC(=O)Cn2c(=O)n(CCc3ccccc3)c(=O)c3c4c(sc32)CCCC4)c(C)c1`, the survival is 92%.

On to `CCOc1ccc(NC(=O)c2ccc(F)c(S(=O)(=O)N(Cc3ccc(C(=O)OC)cc3)Cc3ccc(OC)c(OC)c3)c2)cc1`, for which the survival is 47% (active).

Consider `CC(=O)c1ccc(N2CCN(C(=O)Nc3cn(CC(C)C)c(=O)c4ccccc34)CC2)cc1`, for which the survival is 80%.

As for `Cc1ccc(NC(=O)Cn2c(=O)n(-c3ccccc3)c(=O)c3ccc(C(=O)NCc4ccc5c(c4)OCO5)cc32)cc1`, the survival was 114%.

In the case of `CCOC(=O)c1cc(NC(=O)c2ccc(Cl)cc2)c(=O)n2c1oc1ccccc12`, the survival was 34% (active).
